Results on seven molecules are retold here after PubChem BioAssay (NCATS).

Records with an inconclusive call do not appear. Calls of active or inactive are those of the source. Unless noted, calls come from the whole dose curve; as a rule, active = well fitted curve in the direction sought with a large enough effect; inconclusive = small, poorly fitted or top-dose-only effect, or another doubt; inactive = no such curve, though single readings can be large; an effect the other way counts as inactive or inconclusive. Bounds are passed on as bounds.

A short description of assay [1]: Cell Viability - Jurkat (AID 426;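 active = dose-dependent loss of cell ATP signal giving a full or clear fitted curve, ranked by lower potency value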; note: potency is the fitted concentration of half-maximal effect). Conditions: qHTS. In a few lines: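 Jurkat (clone E6-1, human T-cell leukemia) cells, 5000/well in complete medium, were exposed to compound for 40 hr at 37 °C. Viability was read as intracellular ATP by CellTiter-Glo luminescence; AC50 came from Hill fits of concentration-response data.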
Assay [2] is described as follows: Cell Viability - Hek293 (AID 427;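 active = compounds whose dose-response curve shows a full or clear partial loss of cell viability, called from curve shape rather than a numeric limit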;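 note: potency is the fitted concentration of half-maximal effect; cells exposed to compound for 40 hours at 37 °C before reading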). The conditions noted are these: qHTS. In a few lines:
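HEK293 cells in complete medium were exposed to compound for 40 hr at 37 °C, then cellular ATP was read by CellTiter-Glo luminescence. Data were normalized to DMSO (basal) and 100 uM tamoxifen (100% inhibition), and AC50 came from Hill fits.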
In general terms: qHTS replaces the single test concentration by a dilution series.

Assay [3] in a line: Cell Viability - SH-SY5Y (AID 544).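 For viability change, negative = cytotoxic: 0% = DMSO alone and -100% = 100 µM tamoxifen.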 Note: nearly all actives have a fitted effect of over 55% in size. Note: potency is the fitted concentration of half-maximal effect. The conditions noted are these: SH-SY5Y neuroblastoma cell viability; viability change, negative = cytotoxic: at 92.2 µM (top of the series). In short, it runs like this:
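Human neuroblastoma SH-SY5Y cells (1500/well) in complete medium were exposed to compounds for 40 hr at 37 °C; intracellular ATP was then quantified by CellTiter-Glo luminescence after 20 min at room temperature. AC50 came from Hill-equation concentration-response fits.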

A short description of assay [4]: Cell Viability - Mesenchymal (AID 546).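 Note: cells exposed to compound for 40 hours before reading; 0% = DMSO only and -100% = 100 µM tamoxifen.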 Conditions: mesenchymal cells viability, qHTS; series mostly up to 91.7 µM. In short, it runs like this:
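Normal human renal glomerulus-derived kidney mesenchymal cells, 1000 per well in complete medium, were treated with compounds for 40 hr at 37 °C. Viability was read as intracellular ATP by CellTiter-Glo luminescence; AC50 values came from Hill-equation fits of qHTS concentration-response data.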

Assay [5] addresses Cytochrome P450 3A4 (Homo sapiens) (UniProt P08684). The assay is described as follows: qHTS Assay for Inhibitors and Substrates of Cytochrome P450 3A4 (AID 884). Note: % is set by controls: 0 for no effect and ±100 for the full control effect; nearly all actives have a fitted effect of over 50% in size. Conditions: recombinant CYP3A4, Luciferin-PPXE luminescence; series mostly up to 57.1 µM. In short, it runs like this:
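20 nM human CYP3A4 with 25 uM Luciferin-PPXE (at KM) in 200 mM KPO4, preincubated 10 min with compound; NADPH regeneration started a 60 min RT reaction. Luciferin detected by luminescence, normalized to 57 uM ketoconazole as full inhibition.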

A short description of assay [6]: MultiTox-Fluor Cytotoxicity Assay - LYMP1-002 - Dead Cells (AID 960).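 Note: 0% = DMSO and 100% = tetraoctylammonium bromide; nearly all actives have a fitted effect of over 60% in size.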 Conditions: LYMP1-002 lymphoblastoid cells, dead-cell protease fluorescence; series mostly up to 46.1 µM. In a few lines: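 Human lymphoblastoid cells (LYMP1-002), 2500/well in complete medium, were exposed to compounds for 16 hr at 37 C. Dead-cell protease activity was read as bis-AAF-R110 fluorescence (Ex/Em 485/520), normalized to DMSO and 15 uM tetraoctylammonium bromide; AC50 from Hill fits.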

Assay [7] in a line: Cell Viability - LYMP2-005 (AID 967).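 Note: plate controls were DMSO only for no effect and 92 µM tetraoctylammonium bromide control for full effect.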 Conditions: LYMP2-005 lymphoblastoid cell viability; series mostly up to 92.2 µM. In short, it runs like this:
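LYMP2-005 human lymphoblastoid cells (2500/well) were treated with compounds for 24 h at 37 C. Intracellular ATP was then measured by CellTiter-Glo luminescence after 30 min at room temperature. AC50 values came from Hill-equation fits of qHTS concentration-response data.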

The nature of assay [8]: Cell Viability - LYMP2-019 (AID 973).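 Note: 0% = DMSO alone and full effect = 92 µM tetraoctylammonium bromide; nearly all actives have a fitted effect of over 55% in size.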 Conditions: LYMP2-019 lymphoblastoid cell line viability; series mostly up to 92.2 µM. In a few lines: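 Human lymphoblastoid cells were seeded at 2500 cells/well, preincubated 5 hr at 37 C, then exposed to compounds for 24 hr at 37 C in complete medium. Intracellular ATP was measured by CellTiter-Glo luminescence; AC50 from Hill fits.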

Assay [9] is described as follows: Cell Viability - LYMP2-010 (AID 981). Note: % is set by controls: 0 for no effect and ±100 for the full control effect; nearly all actives have a fitted effect of over 55% in size. Conditions: LYMP2-010 lymphoblastoid cell viability, qHTS; series mostly up to 92.2 µM. In a few lines: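 Human lymphoblastoid LYMP2-010 cells (2500/well) were preincubated 5 hr at 37 C, then exposed to compounds for 24 hr at 37 C in complete medium. Intracellular ATP was measured by CellTiter-Glo luminescence after 30 min at room temperature; AC50 from Hill-fitted concentration-response.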

The nature of assay [10]: Cell Viability - LYMP2-024 (AID 988).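 Note: plate controls were DMSO only for no effect and 92 µM tetraoctylammonium bromide for full effect; nearly all actives have a fitted effect of over 60% in size.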 Conditions: LYMP2-024 lymphoblastoid cell viability; series mostly up to 92.2 µM. In short, it runs like this:
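Human lymphoblastoid cells (2500/well) in complete medium were preincubated 5 hr at 37 C, then exposed to compounds for 24 hr at 37 C. Intracellular ATP was read by CellTiter-Glo luminescence; AC50 from Hill-equation fits of concentration-response data.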

Assay [11] is described as follows: Cell Viability - LYMP2-026 (AID 989). Note: % is set by controls: 0 for no effect and ±100 for the full control effect; nearly all actives have a fitted effect of over 50% in size. Conditions: LYMP2-026 lymphoblastoid cell viability, qHTS; series mostly up to 92.2 µM. In short, it runs like this:
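Human lymphoblastoid cells (2500/well) in complete medium were preincubated 5 hr at 37 C, then exposed to compounds for 24 hr at 37 C. Cellular ATP was read by CellTiter-Glo luminescence; AC50 from Hill-equation fits of concentration-response data.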

A short description of assay [12]: Cell Viability - LYMP1-002 - Assay at 40 hr (AID 994).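 Note: 0% = DMSO only and full inhibition = 92 µM tetraoctylammonium bromide; nearly all actives have a fitted effect of over 60% in size.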 Conditions: LYMP1-002 lymphoblastoid cell viability; series mostly up to 92.2 µM. In a few lines: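 Human lymphoblastoid cells, 2500/well in complete medium, were preincubated 5 hr at 37 C, then exposed to compounds for 40 hr at 37 C. Intracellular ATP was read by CellTiter-Glo luminescence after 30 min at room temperature; AC50 from Hill-equation fits.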

For assay [13], the target named is Peroxisome proliferator-activated receptor gamma (Homo sapiens) (UniProt P37231). Briefly: qHTS assay for small molecule agonists of peroxisome proliferator-activated receptor gamma signaling (AID 588536; active = well fitted curve in the direction sought with a large enough effect in the signal ratio, with a control signal flat, not every such curve was filed as active; the % refers to the signal ratio;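 note: 0% = DMSO basal wells and 100% = rosiglitazone at 2 µM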). The conditions noted are these: HEK293 PPARg-UAS-bla, beta-lactamase ratio, 16 h, percent of rosiglitazone response, DMSO as zero; series mostly up to 76.7 µM. In short, it runs like this: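 GeneBLAzer PPAR-gamma-UAS-bla HEK293 cells in 1% charcoal/dextran-treated FBS medium were treated 16 h at 37 C with compounds. Beta-lactamase activity was read by CCF4 ratio (460/530 nm). Response was normalized to 2 uM rosiglitazone (100%) and DMSO, then Hill-fitted for EC50 and efficacy.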
Chain of Peroxisome proliferator-activated receptor gamma (Homo sapiens) (P37231 whole entry, looked up): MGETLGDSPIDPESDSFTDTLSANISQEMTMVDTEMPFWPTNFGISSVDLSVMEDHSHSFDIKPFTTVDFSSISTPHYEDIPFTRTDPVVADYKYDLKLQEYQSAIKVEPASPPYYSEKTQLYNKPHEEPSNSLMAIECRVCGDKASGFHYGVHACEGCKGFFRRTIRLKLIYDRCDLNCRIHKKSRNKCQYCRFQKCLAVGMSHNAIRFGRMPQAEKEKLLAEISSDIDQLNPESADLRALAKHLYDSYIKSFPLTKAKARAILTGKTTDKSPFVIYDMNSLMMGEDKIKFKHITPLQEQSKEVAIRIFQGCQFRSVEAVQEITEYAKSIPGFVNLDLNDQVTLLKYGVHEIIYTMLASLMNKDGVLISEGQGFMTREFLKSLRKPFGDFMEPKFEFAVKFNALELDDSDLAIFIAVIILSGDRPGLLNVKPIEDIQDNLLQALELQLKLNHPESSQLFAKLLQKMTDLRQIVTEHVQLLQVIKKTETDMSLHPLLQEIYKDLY

Assay [14] is described as follows: qHTS assay for small molecule agonists of retinoid X receptor alpha signaling (AID 588544; calls by dose curve). The conditions noted are these: HEK293T RXRa-UAS-bla, beta-lactamase reporter, 18 h; 530 nm emission.
Assay [15] has as its target Retinoic acid receptor RXR-alpha (Homo sapiens) (UniProt P19793). The assay is described as above. Conditions: HEK293T RXRa-UAS-bla, beta-lactamase reporter, 18 h; series mostly up to 76.7 µM.
Assay [16] concerns the target Thyroid hormone receptor beta (Homo sapiens) (UniProt P10828). Briefly: qHTS assay for small molecule agonists of thyroid hormone receptor beta signaling (AID 588545; calls by dose curve;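 note: 0% = DMSO only and 100% = 10 nM T3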). The conditions noted are these: TR-UAS-bla GripTite HEK 293, beta-lactamase ratio, agonist mode, 18 h; series mostly up to 76.7 µM. In short, it runs like this:
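TR-UAS-bla GripTite HEK 293 cells (2500/well, medium with 2% charcoal/dextran FBS) were treated in agonist mode for 18 h at 37 C, titrated. Beta-lactamase was read by CCF4 ratio after 2 h; normalized to 10 nM T3 (100%) and DMSO, Hill-fitted for EC50 and efficacy.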

Assay [17] in a line: qHTS assay for small molecule antagonists of retinoid X receptor alpha signaling (AID 588546).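 Note: cells stimulated with 9-cis-retinoic acid as agonist; % is set by controls: 0 for no effect and ±100 for the full control effect.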 Conditions: HEK293T RXRa-UAS-bla, beta-lactamase ratio, antagonist mode; measured here: W530 green channel, cytotoxicity proxy. In short, it runs like this: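 Beta-lactamase reporter inhibition, read as CCF4 fluorescence ratio (ex 405, em 460/530 nm) after 2 h at RT. HEK293T UAS-bla cells, 2500/well, were stimulated with 9-cis-RA at 500 or 100 nM final alongside test compound for 18 h at 37 C.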

Assay [18] concerns the target Tumor necrosis factor (Homo sapiens) (UniProt P01375). Briefly: qHTS assay to identify small molecules that stimulate Tumor Necrosis Factor-alpha (TNF-alpha) secretion (AID 651757; active = well fitted curve in the direction sought with a large enough effect in the signal ratio; the % refers to the signal ratio; note: 0% is about no effect). Conditions: Human cells, HTRF 665/615 ratio; series mostly up to 92.2 µM. In short, it runs like this: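 THP-1 cells were exposed to compounds for 17 hrs at 37 C, after which secreted TNF-alpha was measured by homogeneous HTRF (TR-FRET) using cryptate- and XL665-labeled anti-TNF-alpha antibodies, read after 3 hr at room temperature.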

Assay [19] is described as follows: qHTS assay for small molecule antagonists of the retinoid-related orphan receptor gamma (ROR-gamma) signaling pathway - cell viability counter screen (AID 720652; active = well fitted curve in the direction sought with a large enough effect in the repeat runs; an effect the other way counts as inactive or inconclusive;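 note: CHO reporter cells with doxycycline-induced ROR-gamma expression; compound exposure lasted 16 hr before ATP read; % is set by controls: 0 for no effect and ±100 for the full control effect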). Conditions: RORgamma reporter cell line viability counter screen; series mostly up to 92.2 µM. In short, it runs like this: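 Counter screen in CHO cells carrying TET-inducible ROR-gamma and an ROR response element-luciferase reporter; cells plated 5 hr, compound pinned, doxycycline added, then 16 hr at 37 C. Viability read as intracellular ATP by CellTiter-Glo luminescence.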

The target in assay [20] is Nuclear receptor subfamily 1 group I member 2 (Rattus norvegicus) (UniProt Q9R1A7). Briefly: qHTS assay for small molecule activators of the rat pregnane X receptor (rPXR) signaling pathway (AID 651751; call rule not given here; note: 0% is about no effect). Conditions: rPXR reporter cells, luciferase (One-Glo), 24 h.
Chain of Nuclear receptor subfamily 1 group I member 2 (Rattus norvegicus) (Q9R1A7 whole entry, looked up): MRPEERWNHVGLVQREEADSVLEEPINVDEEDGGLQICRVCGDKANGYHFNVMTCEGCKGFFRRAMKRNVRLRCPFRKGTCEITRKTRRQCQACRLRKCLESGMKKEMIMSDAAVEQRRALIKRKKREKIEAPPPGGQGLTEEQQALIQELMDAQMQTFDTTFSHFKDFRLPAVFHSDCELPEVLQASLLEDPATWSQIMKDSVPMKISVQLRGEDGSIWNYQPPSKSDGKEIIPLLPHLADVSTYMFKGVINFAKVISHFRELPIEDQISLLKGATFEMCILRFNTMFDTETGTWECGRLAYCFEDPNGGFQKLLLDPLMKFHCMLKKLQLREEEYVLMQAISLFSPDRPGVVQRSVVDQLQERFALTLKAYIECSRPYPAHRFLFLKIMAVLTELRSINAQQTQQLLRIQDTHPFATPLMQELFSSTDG

Chain of Retinoic acid receptor RXR-alpha (Homo sapiens) (P19793 whole entry, looked up): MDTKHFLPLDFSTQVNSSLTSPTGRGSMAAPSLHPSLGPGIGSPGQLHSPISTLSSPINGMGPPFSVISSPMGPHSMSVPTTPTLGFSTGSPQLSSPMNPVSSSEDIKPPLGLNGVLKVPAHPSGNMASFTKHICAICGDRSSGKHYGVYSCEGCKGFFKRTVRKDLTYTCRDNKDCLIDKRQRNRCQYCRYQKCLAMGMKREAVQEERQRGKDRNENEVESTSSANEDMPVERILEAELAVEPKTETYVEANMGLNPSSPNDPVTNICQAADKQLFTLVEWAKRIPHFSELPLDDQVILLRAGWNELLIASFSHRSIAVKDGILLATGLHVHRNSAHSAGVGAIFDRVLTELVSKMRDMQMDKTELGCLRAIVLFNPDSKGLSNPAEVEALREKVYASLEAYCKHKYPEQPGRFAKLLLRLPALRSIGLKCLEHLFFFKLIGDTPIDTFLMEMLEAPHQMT
Chain of Thyroid hormone receptor beta (Homo sapiens) (P10828 whole entry, looked up): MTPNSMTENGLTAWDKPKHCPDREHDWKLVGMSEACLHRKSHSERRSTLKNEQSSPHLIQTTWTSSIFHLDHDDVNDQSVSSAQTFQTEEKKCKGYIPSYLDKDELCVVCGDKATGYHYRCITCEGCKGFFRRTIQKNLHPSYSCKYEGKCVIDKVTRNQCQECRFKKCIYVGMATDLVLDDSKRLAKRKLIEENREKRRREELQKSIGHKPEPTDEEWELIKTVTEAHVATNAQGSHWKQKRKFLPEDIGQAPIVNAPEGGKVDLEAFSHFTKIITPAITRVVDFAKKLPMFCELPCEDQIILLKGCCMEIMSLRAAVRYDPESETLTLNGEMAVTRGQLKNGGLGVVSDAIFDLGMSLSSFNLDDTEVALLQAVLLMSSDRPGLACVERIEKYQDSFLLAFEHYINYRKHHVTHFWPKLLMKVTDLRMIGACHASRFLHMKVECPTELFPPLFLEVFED
Chain of Cytochrome P450 3A4 (Homo sapiens) (P08684 whole entry, looked up): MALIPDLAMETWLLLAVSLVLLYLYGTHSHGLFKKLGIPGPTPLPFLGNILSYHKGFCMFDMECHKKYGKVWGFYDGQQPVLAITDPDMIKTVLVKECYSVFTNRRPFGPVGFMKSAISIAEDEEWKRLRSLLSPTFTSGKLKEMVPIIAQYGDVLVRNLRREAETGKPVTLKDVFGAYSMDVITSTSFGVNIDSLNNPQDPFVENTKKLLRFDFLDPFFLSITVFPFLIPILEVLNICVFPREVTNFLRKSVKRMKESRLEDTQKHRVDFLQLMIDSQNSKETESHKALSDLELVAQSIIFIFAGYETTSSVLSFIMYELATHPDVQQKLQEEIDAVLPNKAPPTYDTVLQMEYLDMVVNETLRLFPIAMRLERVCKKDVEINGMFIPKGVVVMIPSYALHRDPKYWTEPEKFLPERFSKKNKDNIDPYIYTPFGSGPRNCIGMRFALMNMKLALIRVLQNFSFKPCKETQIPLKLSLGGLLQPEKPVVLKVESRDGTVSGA
Chain of Tumor necrosis factor (Homo sapiens) (P01375 whole entry, looked up): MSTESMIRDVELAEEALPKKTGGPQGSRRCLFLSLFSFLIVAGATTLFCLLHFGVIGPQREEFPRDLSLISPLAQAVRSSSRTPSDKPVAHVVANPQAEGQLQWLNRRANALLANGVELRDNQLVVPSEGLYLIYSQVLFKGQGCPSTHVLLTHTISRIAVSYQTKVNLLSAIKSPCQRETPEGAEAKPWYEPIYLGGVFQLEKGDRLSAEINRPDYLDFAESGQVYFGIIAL

On to `O=[N+]([O-])c1cccc2c([N+](=O)[O-])cccc12`, for which the Potency in assay [1] and in assay [2] was > 92 µM (inactive) each time. The Potency entry in assay [3], in assay [4], in assay [5], in assay [6], in assay [7] and in assay [8] was “inactive” each time. The Potency result in assay [9], in assay [10], in [11], in [12], in [16] and in assay [19] was “inactive” in each case. For the same molecule, the result in assay [13], in assay [15] and in assay [18] was inactive. Besides, the max response was -11.5% in assay [14], -12.9% in [17] and -2.66% (inactive) in assay [20].
Regarding `O=C(O)CCl`, the Potency in assay [1] and in [2] was > 92 µM (inactive) in each case. In addition, the Potency entry in [3], in [5], in assay [6], in assay [7], in assay [8] and in [9] was “inactive” in each case. For the same molecule, the Potency entry in [10], in assay [11], in [12] and in [16] was “inactive” in each case. Moreover, the outcome in assay [13], in assay [15] and in assay [18] was inactive. Moreover, the results for the max response in assay [14], in assay [17] and in assay [20] were -10.2%, 1.14% and 9.97% (inactive), respectively.
On to `Nc1ccc([N+](=O)[O-])cc1[N+](=O)[O-]`, for which the Potency in assay [1] and in assay [2] was > 92 µM (inactive) throughout. The Potency entry in assay [3], in [4], in assay [5], in assay [6], in assay [7] and in [8] was “inactive” in each case. The Potency entry in [9], in assay [10], in assay [11], in assay [12], in assay [16] and in assay [19] was “inactive” each time. Moreover, the result in assay [13], in assay [15] and in assay [18] was inactive. In addition, the max response in assay [14] is -7.45%.
On to `CC(C)(Cl)Cl`, for which the Potency in assay [1] and in [2] was > 92 µM (inactive) in each case. Also, the Potency result in assay [3], in assay [4], in [5], in [6], in [7] and in [8] was “inactive” in each case. The Potency entry in assay [9], in [10], in assay [11], in [12], in [16] and in assay [19] was “inactive” throughout. In addition, the result in [13], in assay [15] and in assay [18] was inactive. Moreover, the max response in [14] is -10.7%; in assay [17], -1.69%; in assay [20], -1.57% (inactive).
Take `CCCCNC(=O)n1c(NC(=O)OC)nc2ccccc21`: the results for the Potency in assay [1], in assay [2] and in [3] were 3.28 µM (active), > 92 µM (inactive) and 6.31 µM (active), respectively. Besides, the Potency result in [4], in [5], in assay [7], in [8], in assay [9] and in assay [10] was “inactive” each time. Besides, the Potency result in [11], in assay [16] and in [19] was “inactive” in each case. Further, the outcome in [13], in assay [15] and in [18] was inactive. The values for the max response in assay [14] and in assay [17] were 14.8% and 3.99%, respectively.
In the case of `Nc1ccc(-c2ccc(N)cc2)cc1`, the Potency in assay [1] and in [2] was > 92 µM (inactive) in each case. Also, the Potency entry in [3], in assay [6], in [7], in assay [8], in [9] and in assay [10] was “inactive” each time. The Potency result in assay [11], in assay [12] and in assay [19] was “inactive” in each case. Moreover, the outcome in [13] and in [15] was inactive. For the same molecule, the max response in assay [14] is -10.1%; in assay [17], -2.33%.
In the case of `CCCCOC(=O)c1ccccc1N`, the Potency in assay [1] and in assay [2] was > 92 µM (inactive) each time. For the same molecule, the Potency result in assay [3], in assay [4], in assay [5], in [6], in assay [7] and in [8] was “inactive” throughout. The Potency entry in assay [9], in assay [10], in [11], in assay [12] and in assay [19] was “inactive” in each case. In addition, the result in assay [13], in assay [15] and in assay [18] was inactive. The values for the max response in [14], in assay [17] and in [20] were -10.9%, -0.876% and -1.8% (inactive), respectively.
